Laboratory results reported in PubChem BioAssay (EPA / NIEHS).
Several values for one entry are separate records, joined by “and”; a condition that tells them apart may be missing. Identical values can stand only once. Results filed as inconclusive are left out. A structure can be active in one record and inactive in another. Activity calls are given as the source filed them. How the source made its calls: active means hit-call score of the fitted dose curve at least 0.9, where 1 is the maximum; inconclusive means response in the unintended direction; inactive means score below 0.9.

Experiments:
[1] = TOX21_p53_BLA_p3_viability: Viability Assessment in the Tox21 HCT-116 p53 Agonism Beta-lactamase Assay, Phase 3 (AID 2283593);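 further: cells exposed to compound for 16 h before reading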
How it was run: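 Cellular ATP was quantified by CellTiter-Glo luminescence, read after 30 min at room temperature. Beforehand, HCT116 cells (4000/well) received compound 5 h post-seeding, 217-fold diluted from DMSO, then incubated 16 h at 37C.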

[2] = molecular target: Cellular tumor antigen p53 (Homo sapiens) (UniProt P04637); test: TOX21_p53_BLA_p3_ratio: Tox21 HCT-116 p53 Agonism Beta-lactamase Assay, Ratio, Phase 3 (AID 2283596)
Sequence of Cellular tumor antigen p53 (Homo sapiens) (P04637 whole entry, looked up): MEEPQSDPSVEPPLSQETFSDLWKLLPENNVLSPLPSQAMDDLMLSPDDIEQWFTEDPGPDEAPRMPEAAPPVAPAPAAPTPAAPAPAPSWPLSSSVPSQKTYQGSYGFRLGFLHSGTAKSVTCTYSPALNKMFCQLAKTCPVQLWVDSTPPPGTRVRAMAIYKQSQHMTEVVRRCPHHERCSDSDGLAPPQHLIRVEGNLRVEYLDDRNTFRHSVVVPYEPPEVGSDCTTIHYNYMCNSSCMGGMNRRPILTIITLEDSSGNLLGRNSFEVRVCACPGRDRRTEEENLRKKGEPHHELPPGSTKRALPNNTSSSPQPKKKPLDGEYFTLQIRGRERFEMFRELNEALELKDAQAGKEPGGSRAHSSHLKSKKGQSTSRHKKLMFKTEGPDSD
How it was run: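 HCT116 p53-bla cells (4000/well) given compound in DMSO (217-fold dilution) after 5 h, incubated 16 h at 37C. CCF4-AM substrate 2 h at room temperature; 460/530 nm emission ratio, gain fitted against DMSO.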

[3] = TOX21_p53_BLA_p4_viability: Viability Assessment in the Tox21 HCT-116 p53 Agonism Beta-lactamase Assay, Phase 4 (AID 2283597);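 further: hits lower the luminescence signal meaning cytotoxicity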
How it was run: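 HCT-116 p53-bla cells, 4000/well, dosed after 5 h attachment and incubated 16 h at 37 °C, 5% CO2. Viability from CellTiter-Glo ATP luminescence after 30 min at room temperature, taken after the beta-lactamase read; loss of signal indicates cytotoxicity.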

[4] = molecular target: Cellular tumor antigen p53 (Homo sapiens) (UniProt P04637); test: TOX21_p53_BLA_p5_ratio: Tox21 HCT-116 p53 Agonism Beta-lactamase Assay, Ratio, Phase 5 (AID 2283599)
How it was run: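 Beta-lactamase reporter ratio (blue 460 nm over green 530 nm, 405 nm excitation) after 2 h CCF4-AM loading, in HCT-116 cells exposed 16 h at 37 C to compounds pinned at 217-fold dilution. Increases relative to DMSO baseline scored.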

[5] = molecular target: Cellular tumor antigen p53 (Homo sapiens) (UniProt P04637); test: TOX21_p53_BLA_p4_ratio: Tox21 HCT-116 p53 Agonism Beta-lactamase Assay, Ratio, Phase 4 (AID 2283601)
How it was run: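 Signal is the blue/green (460nm/530nm) ratio of cleaved versus uncleaved CCF4-AM substrate, read after 2 h substrate loading. Cells were HCT116 carrying the p53-responsive beta-lactamase reporter, dosed 16 h at 37C, 5% CO2; CellTiter-Glo measured in parallel.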

[6] = Tanguay_ZF_120hpf_MORT_legacy: (Legacy) Oregon State University Tanguay Lab 120 Hour Post-fertilization zebrafish Assay for Mortality (AID 2283633);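 on AC50: fitted as increase in binary mortality versus DMSO negative control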
How it was run: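 Dechorionated Tropical 5D wild-type zebrafish embryos, one per well from 6 hpf, static exposure in 0.64% DMSO at 28C until 120 hpf. Mortality scored as binary by brightfield microscopy at 24 and 120 hpf.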

[7] = Tanguay_ZF_120hpf_YSE_legacy: (Legacy) Oregon State University Tanguay Lab 120 Hour Post-fertilization zebrafish Assay for Yolk Sac Edema (AID 2283634);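 on AC50: actives raise the incidence of yolk sac edema above the DMSO baseline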
How it was run: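 Dechorionated Tropical 5D wild-type zebrafish embryos were exposed statically, one per well, from 6 to 120 hpf at 28C in 0.64% DMSO. Yolk sac edema was scored present/absent by brightfield at 120 hpf, and dead embryos were excluded.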

[8] = Tanguay_ZF_120hpf_AXIS_legacy: (Legacy) Oregon State University Tanguay Lab 120 Hour Post-fertilization zebrafish Assay for Body Axis Malformation (AID 2283635);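 on AC50: potency for an increased fraction of larvae scored with body axis malformation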
How it was run: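 Dechorionated wild-type Tropical 5D zebrafish embryos, one per well, statically exposed from 6 hpf to 120 hpf at 28C in 0.64% DMSO final. Body axis malformation scored present/absent by brightfield microscopy at 120 hpf; dead embryos excluded.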

[9] = Tanguay_ZF_120hpf_EYE_legacy: (Legacy) Oregon State University Tanguay Lab 120 Hour Post-fertilization zebrafish Assay for Eye Malformation (AID 2283636)
How it was run: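 Read-out is binary presence or absence of eye malformation, scored by brightfield microscopy at 120 hpf. Single larvae were exposed from 6 hpf in embryo medium containing 0.64% DMSO, with DMSO as baseline.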

[10] = TOX21_p53_BLA_p5_viability: Viability Assessment in the Tox21 HCT-116 p53 Agonism Beta-lactamase Assay, Phase 5 (AID 2283600)
How it was run: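 HCT-116 p53 beta-lactamase reporter cells, 4000/well, were exposed to compound (pin transfer, 217-fold dilution) for 16 hours at 37C. Cellular ATP was read by CellTiter-Glo luminescence after 30 min at room temperature.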

Measured: AC50

CC(=O)OCCC(C)C
not listed: [10]
inactive: all other assays above

COCCOc1cc2cc(C(=O)NC3CCN(C(C)C)CC3)n(CC(=O)Nc3ccc(Cl)cn3)c2cn1
not listed: [5]
inactive: all other assays above

CC[C@H](C)C(=O)O[C@H]1C[C@@H](C)C=C2C=C[C@H](C)[C@H](CC[C@@H]3C[C@@H](O)CC(=O)O3)[C@H]21
inactive: [1] | [3] | [4] | [10] | [5] | [7] | [8] | [9]
active: [1] 82.5 µM and 35.6 µM | [3] 79.2 µM and 27.4 µM | [4] 97.1 µM and 37.7 µM | [10] 91.2 µM and 33.6 µM | [5] 97.1 µM | [6] 1.33 µM

CC(=O)OC[C@H]1O[C@@](COC(C)=O)(O[C@H]2O[C@H](COC(C)=O)[C@@H](OC(C)=O)[C@H](OC(C)=O)[C@H]2OC(C)=O)[C@@H](OC(C)=O)[C@@H]1OC(C)=O
not listed: [5] | [10]
inactive: all other assays above

O=C1CCCCCN1
not listed: [8] | [9]
inactive: all other assays above

Cc1[nH]cnc1C[C@H]1CCc2c(C)c3ccccc3n2C1=O
inactive: [1] | [3] | [4] | [10] | [5] | [6] | [7] | [8] | [9]
active: [2] 63.9 µM | [3] 41 µM

Cn1c(=O)c2c(ncn2C)n(C)c1=O
inactive: all assays above

Oc1ccc2c(c1)-c1ccccc1C2
active: [5] 79.7 µM | [7] 37.6 µM | [8] 35.5 µM | [9] 48 µM
inactive: all other assays above

O=C(O)c1cccc(N(Cc2cccnc2)c2ccc(OC(F)F)c(OC(F)F)c2)c1
not listed: [10]
inactive: all other assays above

CC(C)=CCCC(C)=CC=O
not listed: [4]
inactive: all other assays above

CCOC(=O)COc1ccc2c(c1)CC(NCC(O)c1cccc(Cl)c1)CC2 (stereo unspecified)
active: [3] 80 µM | [5] 71.7 µM | [6] 15.6 µM
inactive: all other assays above

Nc1ccc(Nc2ccccc2)cc1
active: [6] 33.2 µM | [7] 27.5 µM | [8] 43.8 µM | [9] 45.8 µM
inactive: all other assays above

CCC(C)(C)C(=O)O[C@H]1C[C@@H](C)C=C2C=C[C@H](C)[C@H](CC[C@@H]3C[C@@H](O)CC(=O)O3)[C@H]21
inactive: [2] | [4] | [10] | [5]
active: [1] 75.7 µM | [3] 46.1 µM | [6] 1.45 µM | [7] 0.649 µM | [8] 0.671 µM | [9] 0.737 µM

CC(C)=CCC/C(C)=C/CO
active: [8] 23.6 µM
inactive: all other assays above

Cc1ccc(C)c(O)c1
not listed: [3]
inactive: all other assays above

O=c1n(CC2CO2)c(=O)n(CC2CO2)c(=O)n1CC1CO1 (stereo unspecified)
inactive: [1] | [3] | [10] | [6] | [7] | [8] | [9]
active: [1] 74.3 µM | [3] 51.2 µM | [4] 32.2 µM and 10.7 µM and 22.6 µM | [5] 33.7 µM and 32.1 µM and 23.5 µM

CN(C)c1ccc(Cc2ccc(N(C)C)cc2)cc1
inactive: all assays above

CCOc1cccc(-n2cc(C(=O)N3CCN(c4cc(C(=O)O)c5ccccc5c4)CC3)nc2-c2ccc(C)cc2)c1
active: [1] 28.6 µM | [2] 41.7 µM | [3] 13.3 µM | [4] 58.1 µM | [10] 36.4 µM | [5] 24.1 µM
inactive: [6] | [7] | [8] | [9]

CCOC(=O)c1ccc(C2CCC(NC[C@H](O)COc3ccc(O)c(NS(C)(=O)=O)c3)CC2)cc1 (stereo partly specified)
active: [3] 60.2 µM | [5] 84 µM
not listed: [9]
inactive: all other assays above

O=C1CCC(N2C(=O)c3ccccc3C2=O)C(=O)N1 (stereo unspecified)
not listed: [4] | [9]
inactive: all other assays above

O=C(OC[C@H]1O[C@@H](OC(=O)c2cc(O)c(O)c(OC(=O)c3cc(O)c(O)c(O)c3)c2)[C@H](OC(=O)c2cc(O)c(O)c(OC(=O)c3cc(O)c(O)c(O)c3)c2)[C@@H](OC(=O)c2cc(O)c(O)c(OC(=O)c3cc(O)c(O)c(O)c3)c2)[C@@H]1OC(=O)c1cc(O)c(O)c(OC(=O)c2cc(O)c(O)c(O)c2)c1)c1cc(O)c(O)c(OC(=O)c2cc(O)c(O)c(O)c2)c1
inactive: [1] | [10] | [6] | [7] | [8] | [9]
active: [1] 6.6 µM | [3] 14.1 µM and 3.93 µM | [4] 17 µM and 10.6 µM | [10] 6.49 µM | [5] 7.98 µM and 3.2 µM

Cn1cnc([N+](=O)[O-])c1Sc1ncnc2nc[nH]c12
inactive: [1] | [3] | [10] | [6] | [7] | [8]
active: [1] 4.91 µM | [2] 30 µM and 33.1 µM | [3] 1.62 µM | [4] 29.8 µM and 34.8 µM | [5] 22.2 µM and 34.3 µM

O=P(OC(CCl)CCl)(OC(CCl)CCl)OC(CCl)CCl
active: [3] 53.8 µM | [7] 25.4 µM | [8] 35.3 µM | [9] 36.7 µM
inactive: all other assays above

Nc1nc2ncc(CNc3ccc(C(=O)N[C@@H](CCC(=O)O)C(=O)O)cc3)nc2c(=O)[nH]1
not listed: [10]
inactive: all other assays above

CCCCCCc1ccc(O)cc1O
inactive: [1] | [2] | [3] | [4] | [10] | [7] | [9]
active: [1] 67.1 µM | [2] 63.9 µM | [3] 69.2 µM and 73 µM | [4] 78.1 µM and 68.4 µM | [10] 74.9 µM | [5] 51.2 µM and 63.3 µM and 39.6 µM | [6] 25.9 µM

COC(=O)c1c(Cl)c(Cl)c(C(=O)OC)c(Cl)c1Cl
inactive: all assays above

O=c1[nH]c2ccc(S(=O)CCN3CCC(Cc4ccc(F)cc4)CC3)cc2o1 (stereo unspecified)
not listed: [10]
inactive: all other assays above

O=C(O)c1cc(N=Nc2ccc(S(=O)(=O)Nc3ccccn3)cc2)ccc1O
inactive: all assays above

O=C(CCCCCCCCc1cccnc1)N1CCC(C=C(c2ccccc2)c2ccccc2)CC1
active: [1] 28.2 µM | [2] 43.2 µM | [10] 13.9 µM
inactive: all other assays above

C[C@](N)(Cc1ccc(O)c(O)c1)C(=O)O
not listed: [2]
inactive: all other assays above

CCn1nc(Cc2ccccc2)cc1C1CCN(C[C@H]2C[C@H](N(C)[C@@H](C(=O)O)C(C)C)C[C@@H]2c2cccc(F)c2)CC1
not listed: [2] | [5]
inactive: all other assays above

CC(C)CCCCCCCOC(=O)CCCCC(=O)OCCCCCCCC(C)C
not listed: [3] | [4] | [10]
inactive: all other assays above

Cc1ccc(N)cc1O
not listed: [2] | [7] | [8]
inactive: all other assays above

CNS(=O)(=O)c1cc(C(=O)N2CCC(CCN3C4CCC3CC(n3c(C)nc5ccccc53)C4)(c3cccc(F)c3)CC2)c(Cl)cc1F (stereo unspecified)
active: [1] 46.1 µM | [3] 16.2 µM
not listed: [2]
inactive: all other assays above

CC(C)=CCCC(C)CCO (stereo unspecified)
not listed: [2] | [5]
inactive: all other assays above

CC(C)(O)c1coc(S(=O)(=O)NC(=O)Nc2c3c(cc4c2CCC4)CCC3)c1
not listed: [2]
inactive: all other assays above

CCN(C(=O)c1cc(C)cc(OC[C@H](C)Nc2ccncc2)c1)C(C)C
not listed: [2]
inactive: all other assays above

CNCc1ccc(NC(=O)c2c[nH]c3c2C(=O)CCC3)cc1
not listed: [2] | [4] | [10]
inactive: all other assays above
